# Residue numbers refer to the chain shown, from its start.
# Legend:
# Assay in all cases: PBM; 200 nM protein, PBS
# Conditions in all cases: dsDNA, one strand shown
# [1] = target: HOXB9 (Homo sapiens, UniProt P17482 171-250, T197M)
# [2] = target: HOXC9 (Homo sapiens, UniProt P31274 178-260, K195R)
# [3] = target: T1, VENTX (Homo sapiens, UniProt O95231 78-163)
# T1 sequence: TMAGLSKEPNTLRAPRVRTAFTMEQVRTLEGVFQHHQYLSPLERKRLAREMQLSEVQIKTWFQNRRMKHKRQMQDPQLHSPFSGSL
# [4] = target: HOXA7 (Homo sapiens, UniProt P31268 116-202)
# [5] = target: HOXC10 (Homo sapiens, UniProt Q9NYD6 254-340)
# [6] = target: T2, PAX4 (Homo sapiens, UniProt O43316 9-242, R200K)
# T2 sequence: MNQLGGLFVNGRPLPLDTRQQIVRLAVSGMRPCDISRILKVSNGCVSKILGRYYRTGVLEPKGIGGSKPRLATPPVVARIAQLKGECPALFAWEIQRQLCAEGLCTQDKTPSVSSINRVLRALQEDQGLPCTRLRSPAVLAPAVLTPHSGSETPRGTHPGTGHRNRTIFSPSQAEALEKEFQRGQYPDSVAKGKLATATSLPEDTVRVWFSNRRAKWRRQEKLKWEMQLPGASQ
# [7] = target: T3, PAX4 (Homo sapiens, UniProt O43316 9-242)
# T3 sequence: T2 sequence with K192R
# [8] = target: HOXB9 (Homo sapiens, UniProt P17482 171-250)
# [9] = target: HOXC9 (Homo sapiens, UniProt P31274 178-260)
# [10] = target: HOXC9 (Homo sapiens, UniProt P31274 178-260, R193K)
# [11] = target: T4, PAX4 (Homo sapiens, UniProt O43316 9-242, F177V)
# T4 sequence: T2 sequence with F169V, K192R
# [12] = target: HOXC10 (Homo sapiens, UniProt Q9NYD6 254-340, K271E)
# [13] = target: T5, PAX4 (Homo sapiens, UniProt O43316 9-242, F177Y)
# T5 sequence: T2 sequence with F169Y, K192R
# [14] = target: VAX1 (Homo sapiens, UniProt Q5SQQ9 86-172)
# [15] = target: HOXB9 (Homo sapiens, UniProt P17482 171-250, R186Q)
# [16] = target: HOXC9 (Homo sapiens, UniProt P31274 178-260, R222W)
# [17] = target: T6, PAX4 (Homo sapiens, UniProt O43316 9-242, R227W)
# T6 sequence: T2 sequence with K192R, R219W
# [18] = target: HOXA2 (Homo sapiens, UniProt O43364 129-215, Y150S)
# [19] = target: HOXA7 (Homo sapiens, UniProt P31268 116-202, W177C)
# [20] = target: HOXA2 (Homo sapiens, UniProt O43364 129-215)
# Sequence of HOXA2 (Homo sapiens, UniProt O43364 129-215) (O43364 129-215): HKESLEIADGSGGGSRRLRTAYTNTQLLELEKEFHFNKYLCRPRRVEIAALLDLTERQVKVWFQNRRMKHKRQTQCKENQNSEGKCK
# Sequence of HOXA7 (Homo sapiens, UniProt P31268 116-202, W177C) (P31268 116-202 W177C): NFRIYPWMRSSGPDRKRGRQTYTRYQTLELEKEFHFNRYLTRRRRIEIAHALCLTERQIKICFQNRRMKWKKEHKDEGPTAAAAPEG
# Sequence of HOXC9 (Homo sapiens, UniProt P31274 178-260, R222W) (P31274 178-260 R222W): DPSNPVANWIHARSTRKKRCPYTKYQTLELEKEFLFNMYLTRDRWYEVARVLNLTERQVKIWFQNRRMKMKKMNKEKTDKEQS
# Sequence of HOXA2 (Homo sapiens, UniProt O43364 129-215, Y150S) (O43364 129-215 Y150S): as the sequence (O43364 129-215) above, with Y22S counted along it
# Sequence of HOXB9 (Homo sapiens, UniProt P17482 171-250, R186Q) (P17482 171-250 R186Q): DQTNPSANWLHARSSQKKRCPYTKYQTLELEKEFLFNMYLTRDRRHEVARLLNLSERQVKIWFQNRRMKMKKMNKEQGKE
# Sequence of HOXC9 (Homo sapiens, UniProt P31274 178-260) (P31274 178-260): as the sequence (P31274 178-260 R222W) above, with W45R counted along it
# Sequence of HOXC9 (Homo sapiens, UniProt P31274 178-260, R193K) (P31274 178-260 R193K): as the sequence (P31274 178-260 R222W) above, with R16K, W45R counted along it
# Sequence of HOXB9 (Homo sapiens, UniProt P17482 171-250, T197M) (P17482 171-250 T197M): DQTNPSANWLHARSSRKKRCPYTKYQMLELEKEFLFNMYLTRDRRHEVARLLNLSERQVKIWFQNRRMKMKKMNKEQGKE
# Sequence of VAX1 (Q5SQQ9 86-172): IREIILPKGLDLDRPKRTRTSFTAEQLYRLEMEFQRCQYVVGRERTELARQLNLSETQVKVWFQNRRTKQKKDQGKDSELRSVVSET
# Sequence of HOXC10 (Homo sapiens, UniProt Q9NYD6 254-340, K271E) (Q9NYD6 254-340 K271E): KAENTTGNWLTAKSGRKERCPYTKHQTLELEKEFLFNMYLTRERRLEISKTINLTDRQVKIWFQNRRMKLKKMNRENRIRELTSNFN
# Sequence of HOXB9 (Homo sapiens, UniProt P17482 171-250) (P17482 171-250): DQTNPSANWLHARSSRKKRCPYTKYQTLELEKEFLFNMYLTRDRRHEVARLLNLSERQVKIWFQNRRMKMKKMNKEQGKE
# Sequence of HOXC10 (Homo sapiens, UniProt Q9NYD6 254-340) (Q9NYD6 254-340): as the sequence (Q9NYD6 254-340 K271E) above, with E18K counted along it
# Sequence of HOXA7 (Homo sapiens, UniProt P31268 116-202) (P31268 116-202): as the sequence (P31268 116-202 W177C) above, with C62W counted along it
# Sequence of HOXC9 (Homo sapiens, UniProt P31274 178-260, K195R) (P31274 178-260 K195R): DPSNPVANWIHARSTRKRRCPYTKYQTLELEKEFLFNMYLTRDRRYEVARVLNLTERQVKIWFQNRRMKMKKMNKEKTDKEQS
Sequence,binding signal [1],binding signal [2],binding signal [3],binding signal [4],binding signal [5],binding signal [6],binding signal [7],binding signal [8],binding signal [9],binding signal [10],binding signal [11],binding signal [12],binding signal [13],binding signal [14],binding signal [15],binding signal [16],binding signal [17],binding signal [18],binding signal [19],binding signal [20]
GTAATTAA,"10.6 upbm affinity estimate (log intensity, higher = more binding, comparable within an allelic series)","13.3 upbm affinity estimate (log intensity, higher = more binding, comparable within an allelic series)","13 upbm affinity estimate (log intensity, higher = more binding, comparable within an allelic series)","12.5 upbm affinity estimate (log intensity, higher = more binding, comparable within an allelic series)","12.7 upbm affinity estimate (log intensity, higher = more binding, comparable within an allelic series)","12 upbm affinity estimate (log intensity, higher = more binding, comparable within an allelic series)","12.6 upbm affinity estimate (log intensity, higher = more binding, comparable within an allelic series)","12.6 upbm affinity estimate (log intensity, higher = more binding, comparable within an allelic series)","13.2 upbm affinity estimate (log intensity, higher = more binding, comparable within an allelic series)","13.2 upbm affinity estimate (log intensity, higher = more binding, comparable within an allelic series)","10.8 upbm affinity estimate (log intensity, higher = more binding, comparable within an allelic series)","12.9 upbm affinity estimate (log intensity, higher = more binding, comparable within an allelic series)","11.3 upbm affinity estimate (log intensity, higher = more binding, comparable within an allelic series)","13.8 upbm affinity estimate (log intensity, higher = more binding, comparable within an allelic series)","12.4 upbm affinity estimate (log intensity, higher = more binding, comparable within an allelic series)","11.3 upbm affinity estimate (log intensity, higher = more binding, comparable within an allelic series)","11.2 upbm affinity estimate (log intensity, higher = more binding, comparable within an allelic series)","11.1 upbm affinity estimate (log intensity, higher = more binding, comparable within an allelic series)","9.01 upbm affinity estimate (log intensity, higher = more binding, comparable within an allelic series)","13.2 upbm affinity estimate (log intensity, higher = more binding, comparable within an allelic series)"
CTAATTAA,"10.2 upbm affinity estimate (log intensity, higher = more binding, comparable within an allelic series)","12.7 upbm affinity estimate (log intensity, higher = more binding, comparable within an allelic series)","13.1 upbm affinity estimate (log intensity, higher = more binding, comparable within an allelic series)","11.9 upbm affinity estimate (log intensity, higher = more binding, comparable within an allelic series)","12.2 upbm affinity estimate (log intensity, higher = more binding, comparable within an allelic series)","12.3 upbm affinity estimate (log intensity, higher = more binding, comparable within an allelic series)","12.9 upbm affinity estimate (log intensity, higher = more binding, comparable within an allelic series)","11.8 upbm affinity estimate (log intensity, higher = more binding, comparable within an allelic series)","12.6 upbm affinity estimate (log intensity, higher = more binding, comparable within an allelic series)","12.6 upbm affinity estimate (log intensity, higher = more binding, comparable within an allelic series)","11.2 upbm affinity estimate (log intensity, higher = more binding, comparable within an allelic series)","12.3 upbm affinity estimate (log intensity, higher = more binding, comparable within an allelic series)","11.7 upbm affinity estimate (log intensity, higher = more binding, comparable within an allelic series)","13.7 upbm affinity estimate (log intensity, higher = more binding, comparable within an allelic series)","11.6 upbm affinity estimate (log intensity, higher = more binding, comparable within an allelic series)","11.2 upbm affinity estimate (log intensity, higher = more binding, comparable within an allelic series)","11.5 upbm affinity estimate (log intensity, higher = more binding, comparable within an allelic series)","11 upbm affinity estimate (log intensity, higher = more binding, comparable within an allelic series)","8.82 upbm affinity estimate (log intensity, higher = more binding, comparable within an allelic series)","13 upbm affinity estimate (log intensity, higher = more binding, comparable within an allelic series)"
ATAATTAT,"10.4 upbm affinity estimate (log intensity, higher = more binding, comparable within an allelic series)","12.9 upbm affinity estimate (log intensity, higher = more binding, comparable within an allelic series)","12.3 upbm affinity estimate (log intensity, higher = more binding, comparable within an allelic series)","12 upbm affinity estimate (log intensity, higher = more binding, comparable within an allelic series)","12.3 upbm affinity estimate (log intensity, higher = more binding, comparable within an allelic series)","11.9 upbm affinity estimate (log intensity, higher = more binding, comparable within an allelic series)","12.4 upbm affinity estimate (log intensity, higher = more binding, comparable within an allelic series)","12 upbm affinity estimate (log intensity, higher = more binding, comparable within an allelic series)","12.9 upbm affinity estimate (log intensity, higher = more binding, comparable within an allelic series)","12.8 upbm affinity estimate (log intensity, higher = more binding, comparable within an allelic series)","10.9 upbm affinity estimate (log intensity, higher = more binding, comparable within an allelic series)","12.1 upbm affinity estimate (log intensity, higher = more binding, comparable within an allelic series)","11.3 upbm affinity estimate (log intensity, higher = more binding, comparable within an allelic series)","13.2 upbm affinity estimate (log intensity, higher = more binding, comparable within an allelic series)","11.7 upbm affinity estimate (log intensity, higher = more binding, comparable within an allelic series)","11.2 upbm affinity estimate (log intensity, higher = more binding, comparable within an allelic series)","11.3 upbm affinity estimate (log intensity, higher = more binding, comparable within an allelic series)","10.9 upbm affinity estimate (log intensity, higher = more binding, comparable within an allelic series)","9.06 upbm affinity estimate (log intensity, higher = more binding, comparable within an allelic series)","13.1 upbm affinity estimate (log intensity, higher = more binding, comparable within an allelic series)"
ATTAATTA,"10.6 upbm affinity estimate (log intensity, higher = more binding, comparable within an allelic series)","13.3 upbm affinity estimate (log intensity, higher = more binding, comparable within an allelic series)","13.2 upbm affinity estimate (log intensity, higher = more binding, comparable within an allelic series)","12.6 upbm affinity estimate (log intensity, higher = more binding, comparable within an allelic series)","12.6 upbm affinity estimate (log intensity, higher = more binding, comparable within an allelic series)","12.2 upbm affinity estimate (log intensity, higher = more binding, comparable within an allelic series)","12.8 upbm affinity estimate (log intensity, higher = more binding, comparable within an allelic series)","12.6 upbm affinity estimate (log intensity, higher = more binding, comparable within an allelic series)","13.2 upbm affinity estimate (log intensity, higher = more binding, comparable within an allelic series)","13.2 upbm affinity estimate (log intensity, higher = more binding, comparable within an allelic series)","11.1 upbm affinity estimate (log intensity, higher = more binding, comparable within an allelic series)","12.7 upbm affinity estimate (log intensity, higher = more binding, comparable within an allelic series)","11.6 upbm affinity estimate (log intensity, higher = more binding, comparable within an allelic series)","13.8 upbm affinity estimate (log intensity, higher = more binding, comparable within an allelic series)","12.3 upbm affinity estimate (log intensity, higher = more binding, comparable within an allelic series)","11.5 upbm affinity estimate (log intensity, higher = more binding, comparable within an allelic series)","11.4 upbm affinity estimate (log intensity, higher = more binding, comparable within an allelic series)","11.1 upbm affinity estimate (log intensity, higher = more binding, comparable within an allelic series)","9.01 upbm affinity estimate (log intensity, higher = more binding, comparable within an allelic series)","13.3 upbm affinity estimate (log intensity, higher = more binding, comparable within an allelic series)"
CATAATTA,"10.3 upbm affinity estimate (log intensity, higher = more binding, comparable within an allelic series)","12.8 upbm affinity estimate (log intensity, higher = more binding, comparable within an allelic series)","12.6 upbm affinity estimate (log intensity, higher = more binding, comparable within an allelic series)","12 upbm affinity estimate (log intensity, higher = more binding, comparable within an allelic series)","12.3 upbm affinity estimate (log intensity, higher = more binding, comparable within an allelic series)","11.9 upbm affinity estimate (log intensity, higher = more binding, comparable within an allelic series)","12.5 upbm affinity estimate (log intensity, higher = more binding, comparable within an allelic series)","11.9 upbm affinity estimate (log intensity, higher = more binding, comparable within an allelic series)","12.8 upbm affinity estimate (log intensity, higher = more binding, comparable within an allelic series)","12.8 upbm affinity estimate (log intensity, higher = more binding, comparable within an allelic series)","11 upbm affinity estimate (log intensity, higher = more binding, comparable within an allelic series)","12.2 upbm affinity estimate (log intensity, higher = more binding, comparable within an allelic series)","11.3 upbm affinity estimate (log intensity, higher = more binding, comparable within an allelic series)","13.6 upbm affinity estimate (log intensity, higher = more binding, comparable within an allelic series)","11.7 upbm affinity estimate (log intensity, higher = more binding, comparable within an allelic series)","11.1 upbm affinity estimate (log intensity, higher = more binding, comparable within an allelic series)","11.3 upbm affinity estimate (log intensity, higher = more binding, comparable within an allelic series)","11.1 upbm affinity estimate (log intensity, higher = more binding, comparable within an allelic series)","9.06 upbm affinity estimate (log intensity, higher = more binding, comparable within an allelic series)","13 upbm affinity estimate (log intensity, higher = more binding, comparable within an allelic series)"
AGTAATTA,"10.6 upbm affinity estimate (log intensity, higher = more binding, comparable within an allelic series)","13.1 upbm affinity estimate (log intensity, higher = more binding, comparable within an allelic series)","13 upbm affinity estimate (log intensity, higher = more binding, comparable within an allelic series)","12.3 upbm affinity estimate (log intensity, higher = more binding, comparable within an allelic series)","12.3 upbm affinity estimate (log intensity, higher = more binding, comparable within an allelic series)","11.9 upbm affinity estimate (log intensity, higher = more binding, comparable within an allelic series)","12.5 upbm affinity estimate (log intensity, higher = more binding, comparable within an allelic series)","12.3 upbm affinity estimate (log intensity, higher = more binding, comparable within an allelic series)","13 upbm affinity estimate (log intensity, higher = more binding, comparable within an allelic series)","13 upbm affinity estimate (log intensity, higher = more binding, comparable within an allelic series)","10.7 upbm affinity estimate (log intensity, higher = more binding, comparable within an allelic series)","12.5 upbm affinity estimate (log intensity, higher = more binding, comparable within an allelic series)","11.1 upbm affinity estimate (log intensity, higher = more binding, comparable within an allelic series)","13.8 upbm affinity estimate (log intensity, higher = more binding, comparable within an allelic series)","12.1 upbm affinity estimate (log intensity, higher = more binding, comparable within an allelic series)","11.1 upbm affinity estimate (log intensity, higher = more binding, comparable within an allelic series)","11.1 upbm affinity estimate (log intensity, higher = more binding, comparable within an allelic series)","11.1 upbm affinity estimate (log intensity, higher = more binding, comparable within an allelic series)","8.88 upbm affinity estimate (log intensity, higher = more binding, comparable within an allelic series)","13.3 upbm affinity estimate (log intensity, higher = more binding, comparable within an allelic series)"
